PI5P4Ka inh – inhibitors of human PI5P4K alpha; P48426; 330,000 compounds, 1.2% hits; max response, %; PI5P4Kalpha enzyme, ADP-Glo luminescence, 60 min; hits give low values; active = max response of -50% or lower; inconclusive = between -30% and -50%; inactive = -30% or higher; note: value at the top dose of about 77 µM; % is set by controls: 0 for no effect and ±100 for the full control effect
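Compounds were pin-transferred onto PI5P4Kalpha and substrate in HEPES pH 7.4 buffer with EGTA, CHAPS and 5% DMSO. ATP (5 microM final) started the reaction, which ran 60 minutes at room temperature before ADP-Glo detection.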
Pol kappa inh – DNA polymerase kappa (human) inhibition; Q9UBT6; purified Pol kappa, fluorescent DNA synthesis assay, 10 min; Potency, µM (top dose mostly 107 µM), without a hit: at the top dose activity, negative = inhibition, usual class: inhibitors; 400,000 compounds, 0.53% hits; note: potency is the fitted concentration of half-maximal effect; % is set by controls: 0 for no effect and ±100 for the full control effect
Target sequence (Q9UBT6 whole entry, looked up): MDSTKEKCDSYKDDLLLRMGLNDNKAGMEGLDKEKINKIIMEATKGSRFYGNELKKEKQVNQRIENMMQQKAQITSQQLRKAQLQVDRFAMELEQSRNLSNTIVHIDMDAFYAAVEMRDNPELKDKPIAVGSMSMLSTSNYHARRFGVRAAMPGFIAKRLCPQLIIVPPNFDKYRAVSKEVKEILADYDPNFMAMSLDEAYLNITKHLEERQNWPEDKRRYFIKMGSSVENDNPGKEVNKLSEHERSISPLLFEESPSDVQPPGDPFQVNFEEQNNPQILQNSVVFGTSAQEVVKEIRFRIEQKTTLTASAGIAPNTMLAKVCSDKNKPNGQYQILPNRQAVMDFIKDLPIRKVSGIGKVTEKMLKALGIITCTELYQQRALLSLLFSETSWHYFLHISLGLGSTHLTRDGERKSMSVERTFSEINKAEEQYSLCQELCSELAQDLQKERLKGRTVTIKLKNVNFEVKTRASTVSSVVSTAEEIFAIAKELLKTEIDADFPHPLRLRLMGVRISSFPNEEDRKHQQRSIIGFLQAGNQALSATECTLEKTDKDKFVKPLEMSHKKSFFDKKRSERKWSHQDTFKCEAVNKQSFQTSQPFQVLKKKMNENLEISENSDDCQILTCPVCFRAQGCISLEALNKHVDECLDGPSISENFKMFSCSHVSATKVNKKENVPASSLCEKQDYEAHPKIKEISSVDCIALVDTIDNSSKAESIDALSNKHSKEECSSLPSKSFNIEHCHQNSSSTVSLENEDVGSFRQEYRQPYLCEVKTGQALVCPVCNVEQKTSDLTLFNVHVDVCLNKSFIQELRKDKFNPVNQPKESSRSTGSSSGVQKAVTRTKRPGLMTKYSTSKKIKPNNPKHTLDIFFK
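Kinetic fluorescence screen: compound preincubated 15 min RT with 10 nM enzyme; 50 nM substrate (final) initiates; reads at 0/10 min.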
Pol eta inh – DNA polymerase eta (human) inhibition. Q9Y253. recombinant Pol eta, fluorescent DNA replication assay. Potency, µM (series often up to 114 µM), for the others: at the highest dose activity change, negative = inhibition, hits mostly inhibitors. 390,000 compounds, 1.2% hits; note: potency is the fitted concentration of half-maximal effect; % is set by controls: 0 for no effect and ±100 for the full control effect
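Pol eta at 10 nM preincubated with compounds 15 min at room temperature; reaction started with fluorescent substrate (50 nM final) and read kinetically at 0 and 10 min.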
POLB inh – blocks human DNA polymerase beta activity; P06746; Pol beta primer extension/strand displacement, fluorescence kinetic; Potency, µM (highest dose often 114 µM), for the others: at the top dose activity change, negative = inhibition, usual class: inhibitors; 340,000 compounds, 1.3% hits; AID 485314; note: potency is the fitted concentration of half-maximal effect; % is set by controls: 0 for no effect and ±100 for the full control effect
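Pol beta (10 nM) and compounds were preincubated 15 min at room temperature, then 50 nM substrate (final) started primer extension/strand displacement. Reads were taken at 0 and 10 min; concentration-response data were fitted to a four-parameter Hill equation.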
Pol iota inh – DNA polymerase iota (human) inhibition; Q9UNA4; Pol iota fluorescent replication assay, 10 min; Potency, µM (highest dose often 115 µM), inactives show at the top dose activity, negative = inhibition, usual class: inhibitors; 390,000 compounds, 1% hits; note: potency is the fitted concentration of half-maximal effect
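Fluorescent replication assay read twice, at 0 min and 10 min after adding 50 nM (final) substrate. Enzyme (10 nM) and compounds were first incubated 15 min at room temperature; enzyme-free buffer wells were negative controls.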
FEN1 inh – blocks human flap endonuclease 1 | 390,000 compounds, 0.35% hits | Recombinant FEN1 flap cleavage, fluorescence, 15 min | AID 588795 | Potency, µM (doses to about 114 µM), without a hit: at the top dose activity change, negative = inhibition, actives largely listed as inhibitors; note: potency is the fitted concentration of half-maximal effect; % is set by controls: 0 for no effect and ±100 for the full control effect; nearly all actives have a fitted effect of over 65% in size
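Read-out was taken twice, immediately and after 15 min, following addition of 50 nM substrate to 10 nM FEN1 that had sat with test compound for 15 min at room temperature. Curves came from a four-parameter Hill model.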
* marks the source's active call; other numbers are inactive results; u = inconclusive; x = not tested or not shown; ! = not confirmed by another sample; [ ] = remark or other dose. An excerpt weighted towards active compounds, which were near 2.8% of everything screened. Unless noted, calls come from the whole dose curve; as a rule, active = well fitted curve in the direction sought with a large enough effect; inconclusive = small, poorly fitted or top-dose-only effect, or another doubt; inactive = no such curve, though single readings can be large; an effect the other way counts as inactive or inconclusive.

SMILES | PI5P4Ka inh | Pol kappa inh | Pol eta inh | POLB inh | Pol iota inh | FEN1 inh
O=C1N(Cc2ccccc2)CC2(Br)COCOC12O (centres undefined) | -62* | -8% | 2% | x | -4% | -32%
CCc1nc(Nc2ccccc2F)c2oc3ccccc3c2n1 | 11 | -3% | -8% | 15% | -13% | 21%
CCOc1ccc(-c2nc(Cn3c(=O)cc(-c4ccccc4)c4c(C)nn(C)c43)c(C)o2)cc1OC | x | 10% | 1% | -20% | -3% | 14%
Cc1ccc(N2CC(C(=O)Nc3nnc(SCCC4OCCO4)s3)CC2=O)cc1 (centres undefined) | -22 | -11% | u | 6% | 35% | 4%
Cc1c[nH]c(=O)n(CCCN2CCN(c3ccccc3OCC(F)(F)F)CC2)c1=O | x | -5%[19.4 µM] | x | x | x | x
Cc1nn2c(=S)[nH]nc2[nH]c1=O | -53* | 3% | -13% | 0% | 23% | -6%
Cn1c(=O)c2c(nc(NCc3ccccc3)n2Cc2ccc(Cl)c(Cl)c2)n(C)c1=O | x | 1% | -18% | 7% | 28% | -20%
CC(=O)Cn1nnc2sc3c(c2c1=O)CCC(C(C)(C)C)C3 (centres undefined) | -10 | -18% | -10% | 15% | 65% | -16%
CC(=O)c1ccc(OCCCC(=O)NCC(c2ccco2)N(C)C)cc1 (centres undefined) | x | -5% | 13% | -2% | 10% | -3%
O=C(Nc1ccccc1)Nc1ccc(O)c2ccccc12 | -52* | -3% | -16% | x | u | -16%
Cc1ccc(CN2CCN(Cc3ccc4cc(F)ccc4n3)CC2CCO)o1 (centres undefined) | -8 | 6% | -5% | -1% | 10% | 15%
Cc1c(Cl)cccc1Nc1n[nH]c(=S)s1 | -88* | 0% | -12% | x | -25% | 2%
C#CCOCCOCCOCCNc1nc(N2CCN(C(=O)[C@H](CCC(=O)O)n3cc(C(N)CO)nn3)CC2)nc(N2CCN(C(=O)[C@H](CCC(=O)O)n3cc(C(N)[C@H](C)CC)nn3)CC2)n1 (some centres undefined) | -1 | 8% | 8% | -4% | -11% | -11%
C#CCOCCOCCOCCNc1nc(N2CCN(C(=O)CCCCCCCCCCNC(=O)[C@@H](CCSC)n3cc(CCO)nn3)CC2)nc(N2CCN(C(=O)CCCCCCCCCCNC(=O)[C@H]([C@@H](C)CC)n3cc(CCCCN=C(N)N)nn3)CC2)n1 | -73* | -22% | 79µM* | x | u | 22µM*
NC(=O)CSc1nc2scc(-c3ccco3)c2c(=O)n1-c1ccccc1 | -70* | 45µM* | 79µM* | u | 11µM* | u
CC1(C)CC(=O)C(C(C2=C(O)CC(C)(C)CC2=O)c2ccc(Br)s2)C(=O)C1 (centres undefined) | -80* | -3% | -3% | -1% | u | -13%
O=c1c(Br)c(N2CCCCC2)cnn1-c1ccccc1 | 4 | 0% | -17% | -6% | 122% | -7%
O=C(CNC(=O)c1cccc(Br)c1)N/N=C/c1cc(Br)cc(Br)c1O | u | -2% | -3% | -17% | 8% | -17%
CCCCN1CC(O)=C(c2nc(-c3ccc(Br)cc3)cs2)C1=N | -2 | 1% | u | 5µM* | 14% | 13%
COc1ccc(-c2cc3c(=O)n(CC(=O)NCCN4CCCC4)nc(C)n3n2)cc1 | -4 | -6% | -1% | 10% | u | 17%
CN(C)c1ccc(/C=C\C=C/c2ccnc3ccccc23)cc1 | x | u | x | x | -22% | 50µM*
COc1ccccc1C(c1c(O)nc(SC)[nH]c1=O)c1c(O)nc(SC)[nH]c1=O | -51* | -9% | -15% | x | 9% | 1%
COc1cc(NC(=O)COc2ccccc2[N+](=O)[O-])ccc1NC(=O)c1cccs1 | 0 | -4% | u | u | u | -6%
CCOc1cccc(=O)c2c(C)n(C)c(C)c12 | x | u | u | u | 22µM* | u
Cc1cccc(NC(=O)c2cc3c(=O)n(Cc4cccnc4)ccc3nc2C)c1 | x | 8% | 1% | 1% | -4% | 17%
Cc1cccc(C(=O)NCC(=O)OCc2cc(=O)n3nc(C4CCCCC4)sc3n2)c1 | x | -2% | -13% | -11% | 11% | 2%
O=C(COC(=O)c1ccco1)Nc1nc2ccc([N+](=O)[O-])cc2s1 | -54* | -17% | -8% | u | -11% | -5%
O=C(O)C1Cc2ccccc2CN1S(=O)(=O)c1ccc2ccccc2c1 (centres undefined) | -14 | -23% | 5.6µM* | -25% | u | -10%
CCOC(=O)C1CCN(c2ncnc3c2cnn3C)CC1 | -10 | -5% | -7% | 79µM* | -7% | 19%
CCN(CC)CCOC(=O)c1ccc(N/C=C(/C#N)c2nc(-c3cc4ccccc4oc3=O)cs2)cc1 | u | -28% | -37% | -12% | u | u

High-throughput results (PubChem BioAssay)
